Experimental data reported in PubChem BioAssay (Tox21).
Inconclusive results are not listed. Calls of active or inactive are those of the source. Calls come from the whole dose curve; as a rule, active = well fitted activation curve with a large enough effect in the repeat runs; inconclusive = weak or mixed curves; inactive = no such curve, though single readings can be large or run the other way.

Test: qHTS assay for small molecules that induce genotoxicity in human embryonic kidney cells expressing luciferase-tagged ATAD5 (AID 651632); note: nearly all actives have a fitted effect of over 15% in size
Settings: HEK293T ATAD5-luciferase induction, 16 h; series mostly up to 83.3 µM
Source text: U.S. Tox21 Program National Center for Advancing Translational Sciences [NCATS] NIH Chemical Genomics Center [NCGC] U.S. Environmental Protection Agency [EPA] National Institutes of Environmental Health Sciences [NIEHS] National Toxicology Program [NTP] U.S. Food and Drug Administration [FDA] Tox21 Assay Overview: As cancer cells divide rapidly and during every cell division they need to duplicate their genome by DNA replication. The failure to do so results in the cancer cell death. Based on this concept, many chemotherapeutic agents were developed but have limitations such as low efficacy and severe side effects etc. A new cell based assay was developed to find the compounds that effectively block DNA replication either by directly damaging DNA or by inhibiting other cellular mechanisms. Enhanced Level of Genome Instability Gene 1 (ELG1; human ATAD5) protein levels increase in response to various types of DNA damage. Using a luciferase reporter-gene tagged with ATAD5, a cell-based assay [developed by Kyungjae Myung, NHGRI, NIH] was used to measure the induction of ATAD5 in human embryonic kidney cells (HEK293T). So, increase in luciferase activity can be used to identify the compounds that cause genetic stress.
Tox21 Assay Protocol Summary: For genotoxicity screening, 2,000 cells in 5 uL/well were dispensed into white, solid-bottom 1536-well plates using a Multidrop Combi (Thermo Scientific) dispenser. Following transfer of 23 nL compound or DMSO vehicle by a pin tool, the plates were incubated 16 hr at 37C and 5% CO2. 5 ul Amplite (AAT Bioquest, Inc.) was then added to each plate and following 30 min incubation at room temperature, luciferase activity was quantified on a ViewLux CCD-based plate reader.

| SMILES | outcome |
| --- | --- |
| CC#Cc1cc(C)nc(Nc2ccccc2)n1 | inactive |
| [P]#[In] | inactive |
| O=C(Cl)CCl | inactive |
| NCC1(CC(=O)O)CCCCC1 | inactive |
| CC1NCCOC1c1ccccc1 (stereo not given) | inactive |
| COc1cccc(C=O)c1 | inactive |
| CCNc1nc(Cl)nc(NC(C)(C)C)n1 | inactive |
| C[C@]12C=CC(=O)C=C1CC[C@@H]1[C@@H]2CC[C@@]2(C)[C@H]1CC[C@]2(C)O | inactive |
| CC(C)NCC(O)c1ccc([N+](=O)[O-])cc1 (stereo not given) | inactive |
| CCOP(=S)(OCC)SCCl | inactive |
| O=[N+]([O-])CCO | inactive |
| COc1ccccc1OC | inactive |
| CON(C)C(=O)Nc1ccc(Br)cc1 | inactive |
| CCC1(c2cccc(O)c2)CCCCN(C)C1 (stereo not given) | inactive |
| O=C(O)C(Br)(Br)Br | inactive |
| CNC(=O)NC(O)C(Cl)(Cl)Cl (stereo not given) | inactive |
| CCOC(=O)COc1ccc(Cl)cc1Cl | inactive |
| CC(C)[C@]12CC(=O)[C@H](C)[C@H]1C2 | inactive |
| CCOC(=O)NC(C)(C)Cc1ccc(Cl)cc1 | inactive |
| NC(=O)OCCCc1ccccc1 | inactive |

| SMILES | outcome |
| --- | --- |
| CC(=O)OCC1=C(C(=O)O)N2C(=O)[C@@H](N)[C@H]2SC1 | inactive |
| C[N+]1(C)CCCCC1 | inactive |
| C=CC1(C)OC(=O)N(c2cc(Cl)cc(Cl)c2)C1=O (stereo not given) | inactive |
| CCC(C(N)=O)N1CCCC1=O (stereo not given) | inactive |
| N#CN=C1SCCN1Cc1ccc(Cl)nc1 | inactive |
| O=c1[nH]oc2c1CCNC2 | inactive |
| CS(=O)(=O)Cl | inactive |
| CCN(CCO)CCn1c(Cc2ccccc2)nc2c1c(=O)n(C)c(=O)n2C | inactive |
| c1ccc2c(c1)CCNC2 | inactive |
| COC(=O)c1ccccc1CS(=O)(=O)NC(=O)Nc1nc(OC)cc(OC)n1 | inactive |
| CN(CCO)CCO | inactive |
| Nc1c(Cl)c(F)nc(OCC(=O)O)c1Cl | inactive |
| C#CC(C)(C)O | inactive |
| CC(O)CCl (stereo not given) | inactive |
| CC[C@@H](CO)NC(=O)[C@@H]1C=C2c3cccc4c3c(cn4C)C[C@H]2N(C)C1 | inactive |
| CCOP(=S)(OCC)Oc1ccc(Cl)cc1Cl | inactive |
| CCCCS(=O)(=O)Cl | inactive |
| N#CN | inactive |
| CCN(CCO)CCO | inactive |
| CCc1cc(OC)c(C[C@H](C)N)cc1OC | inactive |
